Experimental findings from ChEMBL document CHEMBL3988442, “University of Dundee, Small-Polar-MMV Screening Library” (2021) are described below.

For this assay, the target named is AMP-activated protein kinase, AMPK (Homo sapiens) (UniProt P54646+O43741+P54619+Q9UGJ0+Q9Y478+Q13131+Q9UGI9). The assay is described as follows: AMP-dependent Kinase enzyme assay. An in vitro enzyme assay that detects ADP turnover that is directly proportional to AMPK activity. This uses naive AMPK that is activated during the assay with MK-8722. The settings on record: 30 µM. The assay is classed as functional. Also on record: scale not given: direction of the effect not stated beside the values.

Regarding `Cc1oc(-c2ccco2)nc1CN1CCc2cncnc2C1`, the Percent Effect was -10.6%.
For `CC(=O)N1CCCC1CCc1ccnc(-c2cncnc2)c1` (stereo not given), the Percent Effect stood at 22.4%.
In the case of `CS(=O)(=O)CCN1CCSCC1c1ccc(Cl)cc1` (stereo not given) it was -2.02%; in that of `Cc1noc(-c2ccc(N(C)Cc3cccnc3)nc2)n1`, -3.84%; in that of `CC1CN(CC(=O)NCc2ccc(F)cc2)CCN1c1nccs1` (stereo not given), 10.2%.
`Cn1ccnc1-c1cn(CCCc2csc(N)n2)nn1`: the Percent Effect is -21%.
In the case of `FC(F)(F)c1cccc(OC2CCN(Cc3c[nH]cn3)CC2)c1` it was 18%; in that of `Cn1nc(C(=O)NCc2ccc(OC3CCCCC3)nc2)ccc1=O`, 8.07%; in that of `CCN1CC2(CCC1=O)CCN(Cc1cccc(OC(F)F)c1)CC2`, -0.304%.
Then `O=C(CC1=CSC2=NCCN12)N1CCCC(CCc2cccc(F)c2)C1` (stereo not given), with 13.4%.
In the case of `COCC(O)CNC(=O)c1cc(COc2ccc3c(c2)CCCC3)on1` (stereo not given) it was -0.134%.
On to `COCCNC(=O)c1cnc(C)nc1C`, for which the Percent Effect was found to be 3.33%.
Then `CCCC1COCCN1Cc1ccc(S(=O)(=O)NC)cc1` (stereo not given), with 0.167%; and `N#Cc1cccc(NC(=O)N[C@H](CO)Cc2ccc(O)cc2)c1`, with 6.46%.
Regarding `COCCN(C)c1cnn(C)c(=O)c1Br`, the Percent Effect is -10.9%.
Then `COc1ccc(CN(C)[C@@H]2COC[C@H]2c2ccc(F)cc2)c(OC)c1`, with 10.5%; and `Cc1nnc(CN(C)CC(=O)NCCc2ccc(F)cc2)n1C`, with 5.73%.
In the case of `O=C(Cn1cnc2ccsc2c1=O)c1ccc2c(c1)OCCO2` it was -4.28%; in that of `O=C(Cn1ccnc1)N1CC[C@H](Oc2cccc(F)c2)[C@@H](O)CC1`, 8.87%; in that of `CC(=O)N1CCC(c2ncc(C(=O)Nc3ccc(F)cc3)c(C)n2)CC1`, -4.39%.
